From PubChem BioAssay
Only some compounds are listed: those with a hit (about 14% of all), similar ones and a draw of the others.
HCMV antiviral: qHTS Assay for inhibitors of the human cytomegalovirus (HCMV). activity change, negative = inhibition, % at 57.5 µM. HFF cells, HCMV-luciferase reporter, 72 h; hits give low values. 410,000 compounds, 4.5% hits; in the data active = activity change below about -60%; inconclusive = no clear call, values can overlap the other calls; inactive = above about -39%
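HFF cells seeded 16 h at 37C, treated with compounds, infected with luciferase-reporter HCMV at MOI 1 PFU/cell; luciferase read at 72 h post infection, normalized to buffer-only and Salinomycin controls.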
Sm TGR block: qHTS Assay for the Inhibitors of Schistosoma Mansoni Peroxiredoxins; Schistosoma mansoni thioredoxin glutathione reductase (TGR), Q962Y6; purified TGR, DTNB reduction, TNB absorbance 405 nm; Potency, µM (top dose mostly 114 µM), for the others: at the highest dose activity change, negative = inhibition, most hits filed as inhibitors; 360,000 compounds, 3% hits; note: potency is the fitted concentration of half-maximal effect; nearly all actives have a fitted effect of over 60% in size
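Kinetic colorimetric format: TGR-catalysed, NADPH-driven DTNB reduction monitored via TNB absorbance. Enzyme dispensed at 20 nM; compound exposure 15 min at room temperature before reaction start.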
FBPA Giardia inh: qHTS Assay for Inhibitors of Fructose-1,6-bisphosphate Aldolase from Giardia Lamblia. A8B2U2. purified Giardia FBPA. Potency, µM (series often up to 59.6 µM), without a hit: at the top dose activity, negative = inhibition, usual class: inhibitors. 290,000 compounds, 0.71% hits. AID 2451, 2010; note: potency is the fitted concentration of half-maximal effect; nearly all actives have a fitted effect of over 55% in size
Target sequence (A8B2U2 whole entry, looked up): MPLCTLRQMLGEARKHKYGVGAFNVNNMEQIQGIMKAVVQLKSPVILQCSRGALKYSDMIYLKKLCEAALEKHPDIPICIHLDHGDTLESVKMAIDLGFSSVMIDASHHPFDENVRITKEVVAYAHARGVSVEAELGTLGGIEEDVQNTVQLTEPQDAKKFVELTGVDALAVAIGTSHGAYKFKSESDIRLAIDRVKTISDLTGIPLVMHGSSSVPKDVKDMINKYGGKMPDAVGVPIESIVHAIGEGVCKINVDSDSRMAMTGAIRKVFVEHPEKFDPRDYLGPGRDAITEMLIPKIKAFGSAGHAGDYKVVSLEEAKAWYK
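40 nM FBPA preincubated 10 min at RT with compound (up to 57.5 uM final), then substrate plus GAPDH/TPI/NAD/arsenate coupling and diaphorase/resazurin added. Fluorescence read after 20 min at RT, 525/598 nm.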
Pf growth 96h: Primary qHTS for delayed death inhibitors of the malarial parasite plastid, 96 hour incubation. P. falciparum luciferase reporter growth, 96 h. Potency, µM (top dose mostly 28.7 µM), for the others: at the highest dose activity change, negative = inhibition, actives largely listed as inhibitors. 320,000 compounds, 6.9% hits. AID 504834, 2011; note: potency is the fitted concentration of half-maximal effect
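Two-generation exposure (96 h) targets delayed-death phenotype. Reporter parasites carrying integrated firefly luciferase, in red cells at 2% hematocrit and 0.05% parasitemia final, kept at 37 C, 5% CO2; luminescence loss indicates inhibition.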
Pf growth 48h: Primary qHTS for delayed death inhibitors of the malarial parasite plastid, 48 hour incubation; 310,000 compounds, 5.9% hits; Potency, µM (series often up to 28.7 µM), inactives show top-dose activity change, negative = inhibition, actives largely listed as inhibitors; P. falciparum luciferase growth in erythrocytes, 48 h; note: potency is the fitted concentration of half-maximal effect
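Luciferase-expressing parasites in RBCs, 2% Hct / 0.1% parasitemia final; RPMI 1640 + 0.5% Albumax; 37 C, 5% CO2, one generation; luminescence read-out, lower signal = inhibition.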
The depositor's hits bear a star; i = inactive; ? = inconclusive; · = not tested or not shown; [ ] = remark or other dose. Unless noted, calls come from the whole dose curve; as a rule, active = well fitted curve in the direction sought with a large enough effect; inconclusive = small, poorly fitted or top-dose-only effect, or another doubt; inactive = no such curve, though single readings can be large; an effect the other way counts as inactive or inconclusive. % is set by controls: 0 for no effect and ±100 for the full control effect.

SMILES	HCMV antiviral	Sm TGR block	FBPA Giardia inh	Pf growth 96h	Pf growth 48h
Cc1noc(C)c1CSCC(=O)Nc1cc(S(=O)(=O)N2CCCCC2)ccc1OC(C)C	-34	-20%	·	?	13µM*
COc1ccc(/C=C/CN2CCCC(C(=O)c3ccc(OC)c(F)c3)C2)cc1 (centres undefined)	-19	-13%	0%	29%	?
CCCOC(=O)c1ccc2c(c1)C(=O)N(c1ccccc1)C2=O	-17	9%	5%	12µM*	·
O=C(COC(=O)CCc1ccccc1)Nc1cc([N+](=O)[O-])ccc1F	·	6%	7%	3%	?
Cc1sc2ccccc2[n+]1CC(=O)O	5	7%	?	?	?
O=C(c1cnc2ccc3ccccc3c2c1)c1cc(F)ccc1O	0	7%	-24%	?	3.7µM*
CC1CCN(C(=O)CCl)CC1	?	?	2%	5.9µM*	5.2µM*
O=C(CCCn1c(SCC(=O)c2ccc(F)cc2)nc2ccccc2c1=O)NCc1ccccc1	-29	-29%	7%	10µM*	·
COc1cc(C(=O)Oc2cccc(/C=N/NC(=O)c3cc(C)[nH]n3)c2)cc(OC)c1OC	32	-1%	-8%	?	8%
Cc1ccc2nc(Cl)c3nnnn3c2c1	·	1.4µM*	11%	14%	-10%
CCOc1ccc(-c2nnc(SCC(=O)NCc3ccccc3Cl)o2)cc1	7	20µM*	·	·	·
NC(=O)c1cc2c3ccccc3ccn2c1-c1ccccc1	-99*	-15%	?	-58%	-1%
O=C(CNC(=O)c1ccc(Br)o1)NCc1ccc(Cl)cc1	·	-4%	·	35%	13%
CCOC(=O)c1c(C)[nH]c(C(=O)COC(=O)c2ccccc2NC(=O)c2ccco2)c1C	12	-25%	4%	35%	-4%
COCCCNCCCOc1ccc(C)cc1Br	-63*	-10%	?	-1%	-13%
COC(=O)c1ccc(NC(=O)c2cccc(OC)c2)cc1	-33	1%	-17%	-3%	40%
Cc1c(-c2nsc(NC(=O)c3ccc(Cl)cc3)n2)nnn1-c1ccc(C(C)C)cc1	-79*	8%	·	·	·
CC(NC(=O)C(=O)N1CCCCC1)C(c1cccs1)N1CCN(c2ccc(F)cc2)CC1 (centres undefined)	-35	-6%	·	?	?
Cc1cc(C)n2nc(SCc3ccccc3F)nc2n1	4	-7%	6%	38%	-1%[0.00184 µM]
O=C1CC(c2nnc(Cc3cccc(Cl)c3)o2)CN1c1ccccc1 (centres undefined)	-14	-12%	·	·	·
Cc1ccc(C)c(N2CCN(S(=O)(=O)c3cc(C(=O)Nc4ccc(Oc5ccccc5)cc4)ccc3F)CC2)c1	-65*	1%	·	·	·
Cn1c(-c2ccccc2[N+](=O)[O-])[n+](C)c2ccccc21	-16	15%	0%	4.1µM*	10µM*
O=c1c2ccccc2c(C=Nc2ccc(Cl)cn2)c(O)n1-c1cc(Cl)ccc1N1CCOCC1	?	-34%	0%	?	6%
O=C(NN(C(=O)c1ccccc1)c1ccccc1)c1ccccc1	7	-6%	5%	27%	?
CC(C)c1ccc(NC2CCCN(C(=O)CSc3nncn3C)C2)cc1 (centres undefined)	?	-2%	11%	40%	9%
SMILES	HCMV antiviral	Sm TGR block	FBPA Giardia inh	Pf growth 96h	Pf growth 48h
COc1ccc(C(=O)C2CCCN(C(=O)c3ccc(CSC)o3)C2)cc1F (centres undefined)	-34	28µM*	·	-12%	10%
COC(=O)c1cn(NC(=O)c2ccncc2)c(=O)c2ccccc12	10	4%	5%	5.9µM*	11%
O=[N+]([O-])c1cc(Cl)ccc1N1CCCC1	-4	0%	3%	-8%	4%
CCc1ccc(S(=O)(=O)c2nnn3c2nc(Nc2cc(OC)ccc2OC)c2sccc23)cc1	11	6%	·	·	·
Cc1ccc(Nc2nc(NCc3ccccc3)nc3ccsc23)c(C)c1	-62*	·	·	·	·
Cc1c(C(=O)N/N=C/c2ccc(N(C)C)cc2)[nH]c2ccc(Cl)cc12	-76*	4%	7%	1.9µM*	20%
COc1ccc2c3c(n(C)c2c1)[C@H](CO)N(C(=O)c1ccccn1)CC31CCN(C(=O)Cc2ccccc2)CC1	6	·	·	·	·
CCn1cc(C(=O)NCc2ccc3c(c2)OCO3)c(=O)c2cc(S(=O)(=O)N3CCOCC3)ccc21	38	10%	10%	?	?
CCc1ccccc1NC(=S)N(CCCN1CCOCC1)Cc1cccs1	49	18%	0%	2.6µM*	-17%
CCOC(=O)[C@H]1[C@H]2COc3cc(OC)ccc3[C@@H]2N2C(=O)N(c3ccc(Cl)cc3)C(=O)[C@@]12C	·	-3%	-7%	5.2µM*	-94%
O=C(NNc1c(Cl)cccc1Cl)c1sccc1Cl	-75*	12%	8%	?	-5%
CN(C)c1ccc(-n2c(CCC(=O)O)ccc2-c2ccccc2)cc1	12	?	·	·	·
NCCC[C@@H](CC(=O)N[C@@H]1CCNC[C@H]1C(=O)N[C@H](CC(=O)N[C@@H](CCC(=O)O)CC(=O)O)Cc1c[nH]c2ccccc12)NC(=O)C[C@H](CO)NC(=O)[C@@H]1CNCC[C@H]1N	·	·	-21%	·	·
O=C(c1ccccc1)N1CC2ON=C(c3c(F)cccc3Cl)C2C1 (centres undefined)	-4	·	·	·	·
CCCNC(=O)c1ccccc1NC(=O)c1nsc2ccccc12	37	6%	·	·	·
COCCN=C1N[C@@H](c2cccc(C(F)(F)F)c2)C(C(=O)OC)=C(C)N1Cc1ccccc1	-6	1%	-4%	4.7µM*	?
CC(=O)Nc1ccc(Nc2nc(-c3sc(NC(C)=O)nc3C)cs2)cc1	-27	0%	-18%	?	?
Clc1ccc(OCCCc2nc(-c3cccnc3)no2)c(Cl)c1	-5	2%	-1%	9.3µM*	6%
